# Bioassay records: PubChem BioAssay, National Center for Advancing Translational Sciences (NCATS)
# RE007 growth inh: less growth of the S. pombe RE007 Vpr strain; S. pombe RE007 Vpr strain, BacTiter-Glo ATP luminescence, 24 h; Potency, µM (top dose mostly 92.2 µM), for inactives: at the top dose activity change, negative = less growth, usual class: inhibitors; 0.21% of 360,000 active; active = well fitted falling curve with a large enough effect; inconclusive = small, poorly fitted or top-dose-only effect; inactive = no such curve, though single readings can be large or run the other way; note: % is set by controls: 0 for no effect and ±100 for the full control effect; nearly all actives have a fitted effect of over 50% in size
#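 Fission yeast strain RE007, carrying one chromosomally integrated HIV-1 vpr copy, was seeded at OD 0.01 in PMG+AL medium with 23 nL pinned compound. After 24 h at 30 °C and 99% humidity, viability was read by BacTiter-Glo luminescence.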
# Giardia FBPA inh: inhibitors of Giardia lamblia fructose-1,6-bisphosphate aldolase; purified Giardia FBPA; 0.71% of 290,000 active; A8B2U2; AID 2451; Potency, µM (series often up to 59.6 µM), for inactives: at the top dose activity, negative = inhibition, hits mostly inhibitors; note: % is set by controls: 0 for no effect and ±100 for the full control effect; nearly all actives have a fitted effect of over 55% in size
#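 Giardia FBPA (40 nM reagent) was preincubated 10 min at RT with compound (up to 57.5 uM final), then substrate plus GAPDH/TPI/NAD/arsenate coupling system with diaphorase/resazurin was added; resorufin fluorescence (525/598 nm) was read after 20 min.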
# TbPYK inhibitor: blocks Trypanosoma brucei pyruvate kinase; Potency, µM (series often up to 76.8 µM), inactives show at the highest dose activity, negative = inhibition, most hits filed as inhibitors; 0.12% of 410,000 active; Q57TT1; TbPYK enzyme, Kinase-Glo Plus ATP luminescence, 45 min; note: % is set by controls: 0 for no effect and ±100 for the full control effect; nearly all actives have a fitted effect of over 50% in size
#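 Assay buffer: 50 mM TEA pH 7.2, 100 mM KCl, 10 mM MgCl2, 0.05% BSA, 0.01% Tween-20. Pyruvate kinase from T. brucei plus substrate met compound, then ADP (130 uM final). Luminescence was read post 45 min RT.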
# LmPK inhibitor: inhibitors of Leishmania mexicana pyruvate kinase; purified LmPK, Kinase-Glo ATP luminescence, 1 h; Q27686; 0.37% of 290,000 active; Potency, µM (highest dose often 57.5 µM), inactives show at the top dose activity change, negative = inhibition, actives largely listed as inhibitors; AID 1721; note: % is set by controls: 0 for no effect and ±100 for the full control effect
# Target sequence (Q27686 whole entry, looked up): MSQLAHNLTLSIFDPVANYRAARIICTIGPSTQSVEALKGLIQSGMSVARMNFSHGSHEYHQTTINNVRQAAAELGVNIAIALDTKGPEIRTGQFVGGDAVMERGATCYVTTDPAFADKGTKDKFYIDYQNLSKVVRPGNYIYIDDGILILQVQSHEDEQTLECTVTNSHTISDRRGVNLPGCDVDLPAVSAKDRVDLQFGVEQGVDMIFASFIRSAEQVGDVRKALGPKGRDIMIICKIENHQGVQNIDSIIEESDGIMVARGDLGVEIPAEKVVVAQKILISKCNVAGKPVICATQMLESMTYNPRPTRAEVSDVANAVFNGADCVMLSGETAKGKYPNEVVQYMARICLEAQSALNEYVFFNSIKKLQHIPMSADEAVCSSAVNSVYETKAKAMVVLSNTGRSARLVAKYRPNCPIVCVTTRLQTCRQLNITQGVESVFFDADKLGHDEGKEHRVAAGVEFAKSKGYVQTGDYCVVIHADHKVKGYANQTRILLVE
#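 0.1 nM LmPK, 0.5 mM PEP, 0.1 mM ADP; 50 mM imidazole pH 7.2, 7 mM MgCl2, 50 mM KCl; 1 h RT. Kinase-Glo luminescence readout, normalized to no-enzyme (full inhibition) and uninhibited wells.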
# SARS PLP yeast: blocks SARS-CoV papain-like protease in a yeast assay; S. cerevisiae expressing SARS-CoV PLpro, growth rescue; Potency, µM (doses to about 32.9 µM), without a hit: at the top dose activity, positive = growth rescue, hits mostly activators; 0.19% of 330,000 active; AID 485353; calls by dose curve; note: 0% is about no effect; nearly all actives have a fitted effect of over 55% in size
# The depositor's hits bear a star; ? = inconclusive; / = no result shown; [ ] = dose if it differs, or a comment. Rows were chosen to be rich in hits. Some 1.1% of all compounds tested hit in one or more screens of this group. Unless noted, calls come from the whole dose curve; as a rule, active = well fitted curve in the direction sought with a large enough effect; inconclusive = small, poorly fitted or top-dose-only effect, or another doubt; inactive = no such curve, though single readings can be large; an effect the other way counts as inactive or inconclusive. Potency is the fitted concentration of half-maximal effect.
SMILES,RE007 growth inh,Giardia FBPA inh,TbPYK inhibitor,LmPK inhibitor,SARS PLP yeast
Nc1nc2ccccc2n1C(=O)c1ccc(F)cc1,-13%,-13%,-10%,25µM*,-2%
O=C(CSc1nccc(-c2cccs2)n1)Nc1cccc(Cl)c1Cl,-4%,-1%,-7%,3%,0%
COc1cccc(O)c1O,/,18µM*,/,/,/
CCC(Sc1nc2nccnc2c(=O)n1Cc1ccc(C)cc1)C(=O)NC1CCCCC1 (stereo unspecified),/,/,0%,/,/
COc1cc(-c2n[nH]c(=S)n2C(C)c2ccccc2)cc(OC)c1OC (stereo unspecified),9%,12%,?,?,3%
CCOc1ccc(NC(=O)Nc2cccnc2)cc1,?,-5%,-7%,25µM*,0%
O=C(/C=C\Nc1ccccn1)c1ccc(Cl)cc1,-19%,2%,-15%,13µM*,-11%
C[C@H](/C=C/[C@H](C)C(C)(C)O)[C@H]1CC[C@H]2/C(=C/C=C3C[C@@H](O)C[C@H](O)C3)CCC[C@]12C,/,/,7%,/,/
Cc1ccc(O)c(CP(=O)(c2ccccc2)c2ccccc2)c1,10%,-4%,0%,2%,-5%
COc1ccc(Br)cc1CNc1ccc(O)cc1,?,16µM*,1%,2%,-9%
COc1ccc(C)cc1NC(=O)CN1C(=O)CCc2cc(S(=O)(=O)N3CCOCC3)ccc21,/,/,4%,/,/
Cc1cccc(N/N=C/c2ccc(O)c(O)c2O)c1,15%,14µM*,-19%,8%,-1%
Fc1ccc(NCc2cn3ccccc3n2)cc1,2%,?,6%,11µM*,0%
Cc1cc(C)c(S(=O)(=O)Nc2ccc3oc(C)c(C(=O)OC(C)C)c3c2)cc1C,/,/,-5%,/,/
CCn1c(C)cc(/C=C2/NC(=O)N(Cc3ccccc3F)C2=O)c1C,13%,-16%,-5%,-1%,2%
O=C(O)C1CSC(c2coc3ccccc3c2=O)N1 (stereo unspecified),40µM*,-10%,-11%,-2%,-18%
O=C(/C=C/Nc1ccccc1F)c1cccs1,-25%,1%,?,16µM*,-5%
CCOC(=O)c1ccc(NC(=O)c2noc3c2CCCC3)cc1,/,/,-7%,/,/
COc1ccc(S(=O)(=O)NCCc2sc(-c3cccnc3)nc2C)c(F)c1,/,/,-3%,/,/
CCc1cccc(NC(=O)CN(C)S(=O)(=O)c2ccc3c(c2)n(C)c(=O)c(=O)n3C)c1,/,/,5%,/,/
CC(=O)Oc1ccc(OC(C)=O)c(SCCCCCCl)c1,-23%,-3%,-7%,11µM*,-6%
O=C(c1cccs1)c1cn(CCOc2ccc(F)cc2)c2ccccc12,/,/,-4%,/,/
Cc1cc(C)c(NC(=O)C(=O)NCC(c2cccnc2)N2CCN(c3ccccc3F)CC2)c(C)c1 (stereo unspecified),/,/,-3%,/,/
COc1ccc2c(c1)sc1nc(-c3ccccc3)cn12,?,-23%,?,13µM*,-14%
O=C(CSC1=NS(=O)(=O)c2ccccc21)Nc1ccccc1,-25%,-20%,?,22µM*,-6%
SMILES,RE007 growth inh,Giardia FBPA inh,TbPYK inhibitor,LmPK inhibitor,SARS PLP yeast
CC(=NNC(=S)N1CC2CCC(CC2)C1)c1nccs1,32µM*,/,?,/,/
Cc1nc2ccccc2c(=O)n1/N=C/c1ccccc1O,-3%,15%,-1%,1%,0%
O=[N+]([O-])c1ccc(C=Nc2cccc3ccccc23)s1,22µM*,?,-13%,1%,-5%
COC(=O)CCC(=O)OC1(C)C(=O)C2=CN(CCCCO)C(c3ccc(OC)cc3)=CC2=C(Br)C1=O (stereo unspecified),/,5µM*,/,0%,-5%
CCC(C)c1ccc(NC(=S)Nc2ccc(OC)c(OC)c2)cc1 (stereo unspecified),13%,-3%,-12%,3%,-18%
O=C(CCNC(=O)c1ccc([N+](=O)[O-])cc1)NNC(=O)c1ccncc1,6%,/,-9%,-9%,6.3µM*
COc1ccc(OC)c(CNC(=O)c2cc3c(=O)oc4ccc(C)cc4c3s2)c1,/,/,-3%,/,/
Cc1ccc(NC(=O)CCn2cccn2)cc1Cl,/,/,-5%,/,/
CC1(C)O[C@@H]2[C@H](O1)[C@@H](COS(=O)(=O)O)O[C@H]2n1c(=S)[nH]c2c(=O)[nH]c(N)nc21,0%,/,35µM*,/,-1%
N#C/C(=N\Nc1ccc(Cl)cc1)C(=O)c1ccccc1,-11%,-8%,-1%,0%,-29%
